Assay outcomes: PubChem BioAssay, The Scripps Research Institute Molecular Screening Center
This is a sample that favours compounds with a hit; in the whole collection about 2.8% have one here.
bovine MsrA act: bovine MsrA enzyme activators, primary screen, biochemical, absorbance, HTS. Methionine sulfoxide reductase A (Bos taurus). purified bovine MsrA, absorbance read-out. activation, % at 10.6 µM. actives 0.3% (n = 360,000). AID 602163, 2012; in the data active means activation above about 7.5%;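 further: 0% = vehicle and 100% = reference activator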
MsrA inh: bovine MsrA enzyme inhibitors, primary screen, biochemical, absorbance, HTS; purified bovine MsrA, absorbance read-out; inhibition, % at 15.5 µM; actives 0.75% (n = 360,000); in the data active means inhibition above about 4.5%;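 further: 0% = vehicle wells with enzyme and 100% = reference inhibitor wells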
proKLK7 act: proKLK7 zymogen activators, primary screen, biochemical, fluorescence intensity | AID 652039, 2013 | actives 0.9% (n = 370,000) | purified proKLK7, EDANS-DABCYL substrate fluorescence; 100% is mature enzyme control, 0% vehicle | activation, % at 7 µM | Kallikrein-7 (Homo sapiens), P49862;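 active means activation above the mean of all tested compounds plus 3 SD, computed per campaign excluding outliers beyond control limits, cut at about 13% in these data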
Target sequence (P49862 whole entry, looked up): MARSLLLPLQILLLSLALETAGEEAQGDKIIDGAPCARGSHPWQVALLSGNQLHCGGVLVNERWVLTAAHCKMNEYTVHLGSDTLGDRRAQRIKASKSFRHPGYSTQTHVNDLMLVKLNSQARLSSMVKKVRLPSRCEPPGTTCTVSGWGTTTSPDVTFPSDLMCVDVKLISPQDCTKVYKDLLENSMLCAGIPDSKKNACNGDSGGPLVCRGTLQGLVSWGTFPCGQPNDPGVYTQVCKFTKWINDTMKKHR
SMARCA2 activ: SMARCA2 (BRM) function activators, primary screen, cell-based, luminescence, high throughput; MG213 cells, MMTV-luciferase reporter, dexamethasone, overnight; activation, % at 9.1 µM; actives 1% (n = 370,000); AID 652017, 2013; in the data active means activation above about 7.8%;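 further: 0% = vehicle wells and 100% = reference activator wells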
KLK7 act conf: proKLK7 zymogen activators, confirmation, biochemical, fluorescence intensity, triplicate. shares compounds with proKLK7 act. purified proKLK7, EDANS-DABCYL substrate fluorescence; scaled: vehicle 0, mature enzyme 100. activation, % at 7 µM. actives 68% (n = 3,200). AID 686949, 2013;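 active means activation, as change over the incubation, above the mean of all tested compounds plus 3 SD, cut at about 13% in these data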
EDANS-DABCYL int: EDANS-DABCYL substrate optical interference, artefact control for kallikrein-7 zymogen activator project, biochemical, fluorescence intensity, high throughput. no enzyme, 4 h; solvent 0%, active enzyme control 100%. AID 686952, 2013. shares compounds with proKLK7 act. actives 80% (n = 3,200). activation, % at 7 µM;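 active means activation above the all-compound mean plus 3 SD, ignoring values outside control-based bounds, cut at about 4.8% in these data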;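 further: value is the 4 h activation minus the activation read at time zero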
K7 EDANS ctr: EDANS fluorescence interference in dose response, no enzyme. shares compounds with proKLK7 act. EDANS-DABCYL peptide fluorescence interference. EC50, µM. actives 20% (n = 250);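 active means compounds that raise the fluorescence signal in this interference counterscreen, with EC50 at or below 10 µM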;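 further: intact quenched peptide substrate alone read at 355 nm excitation and 520 nm emission; signal is fluorescence gain from T0 to T4 after four hours at room temperature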
Numbers without * were called inactive; x = no result given.

SMILES	bovine MsrA act	MsrA inh	proKLK7 act	SMARCA2 activ	KLK7 act conf	EDANS-DABCYL int	others
Cc1ccn2c(C(=O)N/N=C/c3ccc(Cl)cc3)c(C)nc2c1	-4	0	1	3	x	x
CNC(=O)NC(=O)C(C)OC(=O)c1c2c(nc3ccccc13)/C(=C/c1cccs1)CC2 (stereo not given)	-3	-1	50*	1	85*	73*
Cc1ccc(C(=O)Nc2cccc(-c3ccc(N4CCOCC4)nn3)c2)cc1	-10	1	0	-1	x	x
O=C(Nc1nc(-c2ccccc2)cs1)c1ccc(S(=O)(=O)N2CCc3ccccc32)cc1	-2	4	14*	-4	0	-2
CCCCN(C)CCNC(=O)c1cc2c(-c3cccc(OC)c3)nn(C)c2s1	0	1	13*	-2	10	15*
NNC(=O)c1cc2c(s1)-c1cc(Cl)ccc1SC2	1	0	6	-2	x	x
COC(=O)C(C)Oc1ccc2c3c(c(=O)oc2c1)CCCCC3 (stereo not given)	-2	1	25*	3	1	-7
COC(=O)c1cc(-c2c(C)oc3cc(O)ccc3c2=O)c(C)o1	-1	1	-12	-1	x	x
CCOC(=O)[C@@]12CCCC3=C1N(CCC3)C(=O)[C@H]2CC(=O)N1CCSCC1	x	x	0	1	x	x
COc1ccc2oc(C(=O)Nc3nnc(C)s3)c(C)c2c1	-3	1	21*	1	1	3
O=C(O)c1cn(-c2ccc(F)cc2)c2cc(N3CCNCC3)c(F)cc2c1=O	-3	2	15*	-6	6	4
CC(C)(C)NC(=O)C(C1CC1)n1c(=O)c(-c2ccccc2)nc2ccccc21 (stereo not given)	x	4	10	-5	x	x
O=C(NCc1cccs1)c1ccc(Cl)c(S(=O)(=O)N2CCOCC2)c1	-1	-1	0	-2	x	x
CC(=O)Oc1ccc2c3c(c(=O)oc2c1)CCCC3	-4	0	495*	2	688*	685*
Cc1ccc(NC(=O)C2CC(=O)N/C(=N/N=C/c3ccco3)S2)cc1 (stereo not given)	-8	0	0	-1	x	x
COc1ccc(-n2nc3ccc(N)cc3n2)cc1	2	1	99*	-10	77*	82*
CCOc1ccccc1NC(=O)NNC(=O)CCn1nc(C)c([N+](=O)[O-])c1C	x	x	-1	-6	x	x
C1CCC(NC2=NCCO2)CC1	-4	-1	0	0	x	x
COc1cc2c(cc1OC)CN(CC(=O)Nc1ccc(C#N)cc1)CC2	-10	1	17*	-4	3	0
CCN1C(=O)c2cccc3c(S(=O)(=O)NCCc4c[nH]c5ccccc45)ccc1c23	1	1	15*	-5	37*	55*
CC1=NCC(C)c2c1[nH]c1ccccc21 (stereo not given)	-11	3	30*	-4	20*	17*
CC(C)Cn1c(-c2ccc(C#N)cc2)nc2c1c(=O)[nH]c(=O)n2CC(C)C	-1	0	18*	-2	-9	-11
O=C(COC(=O)c1cc[n+]([O-])cc1)Nc1cc([N+](=O)[O-])ccc1Cl	-4	0	0	5	x	x
O=C(CCCCCn1c(=S)[nH]c2ccc(N3CCOCC3)cc2c1=O)NCc1cccc(Cl)c1	-6	-2	17*	-1	-32	-38
CCOC(=O)[C@]12CCCC=C1N(Cc1ccc3c(c1)OCO3)C(=O)[C@H](CC(=O)NCCc1ccccc1OC)C2	-4	0	1	-6	x	x
SMILES	bovine MsrA act	MsrA inh	proKLK7 act	SMARCA2 activ	KLK7 act conf	EDANS-DABCYL int	others
Oc1ccc(N2CCN(c3nnnn3-c3ccccc3)CC2)cc1	-6	2	0	0	x	x
O=C(Nc1ccc2c(c1)C(=O)NC2=O)c1ccc(S(=O)(=O)N2CCCC2)cc1	-1	0	86*	-5	90*	40*	K7 EDANS ctr=8.5*
CCOC(=O)C1CCN(C(=O)c2cc3c(=O)n4ccccc4nc3n2C)CC1	-7	0	78*	-1	64*	64*
CCOC(=O)CN1N=C(/C=C/c2ccccc2)CCC1=O	-4	2	0	1	x	x
CC(=O)Nc1cccc(-c2cc(NC(C)=O)c3ncc(-c4cccc(C(F)(F)F)c4)n3c2)c1	2	-1	0	-3	x	x
O=c1oc2cc(O)ccc2c2oc3cc(O)ccc3c12	-3	4	72*	2	62*	72*
Cc1nc2scc(-c3ccccc3)c2c(=O)n1N	-3	1	0	0	x	x
COc1ccc2c(c1)[nH]c1c(=O)n(CCCN3CCOCC3)cnc12	7	1	-1	-3	x	x
Cc1cccn2c(=O)c3cc(C(=O)NCC4CCCO4)c(=N)n(Cc4cccnc4)c3nc12 (stereo not given)	-2	3	148*	1	49*	60*
COC(=O)[C@]12C[C@H](CC(=O)NCCCCc3ccccc3)C(=O)N(Cc3cccc4ccccc34)C1=C[C@H](COCc1ccccc1)O[C@@H]2C	x	x	-1	-4	x	x
O=c1c2cc(N3CCOCC3)ccc2[nH]c(=S)n1Cc1ccccn1	1	2	80*	2	21*	20*
O=C(c1cc(-c2ccncc2)nc2ccccc12)N1CCCC(C(F)(F)F)C1 (stereo not given)	-3	0	0	2	x	x
CCOC(=O)CC(=O)CSc1nc(N)c(C#N)c(-c2ccc(F)cc2)c1C#N	-4	0	14*	-2	13*	13*
CCOC(=O)c1cc2c(=O)n3ccccc3nc2n(CCCOC)c1=NC(C)=O	0	1	62*	-2	7	7.2*
CCCCN(C)CCNC(=O)c1cc2cc3ccc(OC)cc3nc2o1	-2	4	100*	2	54*	77*
Cc1[nH]c2ccccc2c1/C=C(\C#N)S(=O)(=O)c1ccccc1	-3	-1	14*	-3	-2	-5
CCOC(=O)c1c(-c2ccc(OC)cc2)nc2nonc2c1N	1	2	-1	2	x	x
O=C1C(C2=NC(c3ccccn3)C3C(=O)N(c4ccccc4)C(=O)C23)=C(O)c2ccccc21 (stereo not given)	-4	1	24*	-6	-25	-23
COc1ccc(-c2c(C#N)c(N)n(N)c(=O)c2C#N)cc1Cl	0	4	0	-1	x	x
Nc1ccccc1-c1nc2ccccc2[nH]1	-2	2	69*	3	-2	1
CC1(c2nnnn2-c2ccc3c(c2)OCCO3)CCC(=O)N1Cc1ccc(F)cc1 (stereo not given)	-2	0	-1	-2	x	x
